Anthrax LF prot – Bacillus anthracis LF protease inhibitors, primary screen, biochemical, multiplex microsphere, MLPCN library | multiplex microsphere protease cleavage assay | inhibition, % at 10 µM | AID 588501, 2011 | 360,000 compounds, 0.12% hits | Lethal factor (Bacillus anthracis), P15917
Target sequence (P15917 whole entry, looked up): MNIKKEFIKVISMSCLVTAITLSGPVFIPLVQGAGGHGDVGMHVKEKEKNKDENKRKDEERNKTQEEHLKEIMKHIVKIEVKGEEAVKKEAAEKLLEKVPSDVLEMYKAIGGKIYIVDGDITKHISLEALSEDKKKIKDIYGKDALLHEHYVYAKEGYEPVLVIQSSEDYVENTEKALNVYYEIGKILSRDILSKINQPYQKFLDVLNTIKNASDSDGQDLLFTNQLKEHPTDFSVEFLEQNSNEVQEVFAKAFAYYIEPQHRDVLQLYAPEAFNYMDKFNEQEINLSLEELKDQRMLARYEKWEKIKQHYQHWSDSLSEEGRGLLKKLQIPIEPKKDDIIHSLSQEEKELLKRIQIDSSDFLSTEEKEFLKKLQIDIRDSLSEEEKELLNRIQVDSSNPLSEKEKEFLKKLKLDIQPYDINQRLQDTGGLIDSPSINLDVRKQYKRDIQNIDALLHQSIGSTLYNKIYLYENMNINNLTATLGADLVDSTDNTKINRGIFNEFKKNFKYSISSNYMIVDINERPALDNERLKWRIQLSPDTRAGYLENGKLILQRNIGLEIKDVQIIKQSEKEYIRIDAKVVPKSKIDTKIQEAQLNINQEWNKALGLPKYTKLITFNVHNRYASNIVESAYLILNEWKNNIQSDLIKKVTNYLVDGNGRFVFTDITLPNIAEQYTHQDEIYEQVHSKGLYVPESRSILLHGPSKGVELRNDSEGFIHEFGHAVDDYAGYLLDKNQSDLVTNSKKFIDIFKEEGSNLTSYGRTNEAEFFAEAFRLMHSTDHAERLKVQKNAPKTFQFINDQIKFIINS
BoNT-A LC inh2 – BoNT/A light chain protease inhibitors, primary screen, biochemical, flow cytometry, MLPCN library | 360,000 compounds, 0.17% hits | multiplex microsphere protease substrate cleavage | inhibition, % at 10 µM
Autofluor counter – compound fluorescence in toxin protease inhibitor counterscreen; 360,000 compounds, 3.1% hits; compound autofluorescence counterscreen, microsphere flow cytometry; hits give high values; fluorescence intensity (test concentration not listed); AID 624483; in the data active = fluorescence intensity above about 16000; inconclusive = no clear call, values can overlap the other calls
BoNT F protease – BoNT/F light chain protease inhibitors, primary screen, biochemical, flow cytometry, MLPCN library; inhibition, % at 10 µM; Multiplex microsphere protease cleavage assay; 360,000 compounds, 0.22% hits; Botulinum neurotoxin type F light chain protease (Clostridium botulinum); in the data active = inhibition above about 35%, passing the limit was not always enough; inconclusive = no clear call, values can overlap the other calls
Each line names hits and unclear results; the compound was inactive in the other large screens. The list is not random: actives were taken first. Their share in the collection is about 3.5%. Cut-off read from the data, not from the text of the source, unless noted: active = inhibition above about 30%; inconclusive = no clear call, values can overlap the other calls; inactive = below that.

COc1ccccc1-c1cc(-c2cc(Cl)ccc2O)n[nH]1	Autofluor counter 22763
Cc1ccccc1-c1cccc([C@@H]2C[C@H]3[C@H](CON3C)CN2Cc2cc(Cl)cc(Cl)c2)c1	none
COc1ccc(CN(Cc2ccccn2)C(=O)CN2C(=O)C(C)Oc3ccccc32)cc1 (centres undefined)	Autofluor counter 22997
NS(=O)(=O)c1ccc(NC(=O)NC2CCCCC2)cc1	none
CC(=O)OCc1c(C(F)(F)F)nn(C)c1Sc1ccccc1	Autofluor counter 19824
CCCn1c(=O)c(F)cn(Cc2ccc(OC)c([N+](=O)[O-])c2)c1=O	Autofluor counter 21734
CCOC(=O)CSc1nc2ccccc2c(=O)n1-c1ccc(C(=O)NCCOC)cc1	Autofluor counter 21747
COc1ccc(-n2nc(C(=O)NCC(=O)N3CCC(C)CC3)c3ccccc3c2=O)c(OC)c1	none
Cc1ccc(S(=O)(=O)N2CCC(C(=O)N3CCC[C@H]3C(=O)NCc3ccco3)CC2)cc1	Autofluor counter 16928
COn1c(SCc2ccc(Cl)cc2)nc2ccccc2c1=O	BoNT-A LC inh2 inconclusive, Autofluor counter 22710
O=C1C2C3C=CC(C2C(=O)N1CCCO)C1C2C(=O)N(CCCO)C(=O)C2C31 (centres undefined)	Autofluor counter 21305
COc1cccc(C2=NOC(C(=O)Nc3cccc(C(C)=O)c3)C2)c1 (centres undefined)	Autofluor counter 19143
CCC(=O)OCc1c(C(F)(F)F)nn(C)c1Sc1ccc(F)cc1	none
C=CCn1c(-c2cccn(Cc3ccccc3)c2=O)n[nH]c1=S	Autofluor counter 21465
C=CCn1c(N)c(-c2nc3ccccc3n2C)sc1=S	Autofluor counter 22610
CCn1c(SCC(=O)NC2CCCC2)nnc1C(C)NC(=O)c1ccccc1Br (centres undefined)	none
O=C(NCc1ccccc1)C(C(=O)c1ccc(F)cc1)n1ccccc1=O (centres undefined)	none
Fc1ccccc1COc1ccc(-c2nnn(Cc3ccccc3F)n2)cc1	none
CCCN(CCC)S(=O)(=O)c1ccc(C(=O)N2CCCc3ccccc32)cc1	Autofluor counter 22837
O=C(O)CSCc1cnn(-c2ccccc2)c1-n1cccc1	none
COc1ccc(S(=O)(=O)CCC(=O)NCCc2ccc(C)cc2)cc1	Autofluor counter 16185
COc1cc(NC(=O)c2noc(C)c2[N+](=O)[O-])c(OC)cc1Cl	none
Cc1nc2ccccc2c2oc(C(=O)N3CC(C)CC(C)C3)cc12 (centres undefined)	none
COc1ccc(-n2c(N)cc(=O)nc2SCC(=O)N2CCN(c3ccccc3)CC2)cc1	none
COc1ccc(C(=O)NCC23C=CC(O2)C2C(=O)N(Cc4ccccc4)C(=O)C23)cc1 (centres undefined)	BoNT-A LC inh2 inconclusive, Autofluor counter 19591
Cc1sc2nc(SCc3ccccc3)n(Cc3ccco3)c(=O)c2c1C	none
COC(=O)CN1C(=O)C2(C(C#N)=C(N)Oc3ccccc32)C2=C1CC(C)(C)CC2=O (centres undefined)	Autofluor counter 22010
Cc1cc(C)n(CC(C)NCc2cn[nH]c2-c2cccc3ccccc23)n1 (centres undefined)	none
Cc1noc(C)c1CSc1nc2ccccc2s1	none
CNC(C)c1cc(OC)ccc1OC (centres undefined)	none
Cc1noc(C)c1CSc1ccc2ccccc2n1	Autofluor counter 20444
CCc1c(O)nc(SCc2ccccc2)n(C(C)CC)c1=O (centres undefined)	Autofluor counter 21259
Cc1cc(C)cc(CSCC(=O)N/N=C/c2ccc(OCC(=O)NCc3ccco3)cc2)c1	Autofluor counter 21576
CCn1nc(C(=O)NNS(=O)(=O)c2ccc(C)cc2)c2ccccc2c1=O	none
COc1ccc(NC(=O)C2Cc3c(-c4ccc5c(c4)OCO5)ccnc3O2)cc1OC (centres undefined)	none
CC(=O)Nc1cccc(-c2csc(C(O)c3ccc(F)c(F)c3)n2)c1 (centres undefined)	none
COc1cccc(C(=O)N2CCN(Cc3cccc(F)c3)CC2)c1	Autofluor counter 23288
CCOc1ccc(CCN2C(=O)CCC2(C)C(=O)NC(C)CC)cc1OCC (centres undefined)	Autofluor counter 23716
O=c1cnc2cc([N+](=O)[O-])ccc2[nH]1	none
CC(=O)Nc1ccc(S(=O)(=O)NC2C3(C)CCC(C3)C2(C)C)cc1 (centres undefined)	none
Nc1ncnc2c1ncn2[C@@H]1O[C@H](C(=O)N[C@H]2c3ccccc3C[C@H]2OC=O)[C@@H](O)[C@H]1O	none

Assay outcomes (PubChem BioAssay)
